Compound activity deposited in PubChem by National Center for Advancing Translational Sciences (NCATS).
The sample as a whole holds a higher share of hits than the screen did.
Methyltransferases: Primary Screen for Target Class Profiling of Small Molecule Inhibitors of Methyltransferases; 25,000 tested, 3.9% active; purified enzyme, MTase-Glo SAH luminescence; active compounds read low; calls only at 40 µM; call rule not given here
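Each enzyme was assayed with SAM and its substrate. SAH formation detected by MTase-Glo luminescence; single-point 40 uM screen[…].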
Numbers without * were called inactive; i = inactive; + = active, no number. On the % scale 0 is the no-effect control and ±100 the full control effect.

SMILES | Methyltransferases
COC(=O)c1cc2n(n1)CC(C)(C(=O)NC1CCCCCC1)N(c1ccc(Cl)cc1C)C2=O (stereo not given) | i
O=C(NCc1ccc2c(c1)OCO2)c1sc(=S)n2c1[nH]c(=O)c1ccc(Cl)cc12 | +
CC1(COc2ccc3c(c2)ncn3-c2ccc3cccc(N4CCC(N)CC4)c3n2)COC1 | +
Cc1ccc(Cn2nc3n(CCc4ccccc4)c(=O)c4ccccc4n3c2=O)cc1 | i
CN(C)S(=O)(=O)c1ccc2c(c1)/C(=C/c1cc3c([nH]1)CCCC3)C(=O)N2 | i
Cn1cc(-c2cnc(Nc3ccc(F)c(Cl)c3)c3c2CCO3)cn1 | i
OCCc1ccc(O[C@@H]2O[C@H](CO)[C@@H](O)[C@H](O)[C@H]2O)c(O)c1 | i
O=C(Cn1c(=O)oc2cc(S(=O)(=O)N3CCCC3)ccc21)NCCC1=CCCCC1 | i
COc1ccc(OC)c2c1cc1n2CC(C)(C(=O)NC2CCCC2)N(Cc2ccccc2)C1=O (stereo not given) | i
COc1ccc(NC(=O)c2nc3sccn3c2-c2ccncc2)cc1 | i
CCCC1c2cccn2CCN1C(=O)Nc1ccccc1C(F)(F)F (stereo not given) | +
O=C(NCc1cccnc1)c1ccc2c(=O)nc3c(-c4ccc(Cl)cc4)n[nH]n3c2c1 | i
Cc1ccccc1NC(=O)N1Cc2c(sc3c2CCCC3)-n2cccc2C1c1ccc(F)cc1 (stereo not given) | i
C/C(=C\CC/C(C)=C/CC[C@]1(C)CCc2cc(O)cc(C)c2O1)CC/C=C(\C)C(=O)O | +
CCCCN1C(=O)c2cc(C(=O)NCCc3cccs3)nn2CC1(C)C(=O)NC1CCCC1 (stereo not given) | i
Cc1cc2[nH]c(=O)[nH]c2cc1S(=O)(=O)N1CCN(c2ccccc2F)CC1 | i
O=C(Cn1nc2nc(Nc3ccc(F)cc3)ccn2c1=O)Nc1ccc2c(c1)OCCO2 | i
CCC1c2ccc(C)n2CCN1C(=O)Nc1cccc(SC)c1 (stereo not given) | i
Cc1cc2c(cc3n2CC(C)(C(=O)NC2CCCCCC2)N(c2ccc(Cl)cc2)C3=O)o1 (stereo not given) | i
CC(C)N(C(=O)Cn1c(=O)oc2cc(S(=O)(=O)N3CCCCC3)ccc21)C1CCCCC1 | i
COc1ccc(CNC(=O)CCC2CCCN(C(=O)CCN3CCCCO3)C2)c(OC)c1 (stereo not given) | i
CC(C)CNC(=O)c1ccc2c(=O)n(C(C)C)c3n[nH]c(=O)n3c2c1 | i
CC(=O)Nc1c2n(c3ccccc13)CC(C)(C(=O)NC1CCCCCC1)N(Cc1ccco1)C2=O (stereo not given) | i
CC1(C(=O)NC2CCCCC2)Cn2c(nc3ccccc32)C(=O)N1Cc1cccc(Br)c1 (stereo not given) | i
COc1ccc(OC)c(S(=O)(=O)N2CCCC(Cc3ncc(C)n3CC3CC3)C2)c1 (stereo not given) | i
SMILES | Methyltransferases
COc1ccc(-c2cc3n(n2)CC(C)(C(=O)NCc2ccccc2OC)N(c2ccc(C)c(Cl)c2)C3=O)cc1 (stereo not given) | i
COc1cccc(CNC(=O)CCc2nnc3n(Cc4ccc(F)cc4)c(=O)c4ccccc4n23)c1 | i
Cc1[nH]c(/C=C2\C(=O)Nc3cc(-c4ccccc4)ccc32)c(C)c1CCC(=O)O | i
CC(=O)OC/C=C(\C)C(CC1C(C)=C(OC(C)=O)C(=O)C2C(C)(C)C(O)CCC12C)OC(C)=O (stereo not given) | +
COc1cc2c(Nc3ccc(Cl)c(Cl)c3F)ncnc2cc1OCC1C[C@@H]2CN(C)C[C@@H]2C1 (stereo not given in full) | +
COc1cc(OC)c(NC(=O)N2CCn3c(C)ccc3C2C(C)C)cc1Cl (stereo not given) | i
CCC(C)NC(=O)c1ccc2c(=O)n(C)c3nn(Cc4ccccc4F)c(=O)n3c2c1 (stereo not given) | i
CC(C)Cn1c(=O)c2cc(F)ccc2n2c(SCC(=O)Nc3cccc(Cl)c3)nnc12 | i
CC(CNC(=O)c1cc2n(n1)CC(C)(C(=O)NC1CCCCCC1)N(C)C2=O)c1ccccc1 (stereo not given) | i
COC(=O)c1ncn2c1C(=O)N(Cc1ccc(C)cc1)C(C)(C(=O)NCc1ccccc1)C2 (stereo not given) | i
COc1cc(S(=O)(=O)N2CCC(n3c(=O)[nH]c4ccccc43)CC2)ccc1-n1cnnn1 | i
CCCN1C(=O)c2c(C(=O)NCc3cccc(C)c3)ncn2CC1(C)C(=O)NC1CCCC1 (stereo not given) | i
C=CC(=O)N1CCN(C(=O)CNc2cc(-c3ccccc3Cl)c(Cl)cc2OC)CC1 | i
